Experimental data published in PubChem BioAssay AID1502 (Sanford-Burnham Center for Chemical Genomics, 2009).
Some of the results follow. Active and inactive are the calls of the source. Rule as the data show it: active = inhibition above about 40%; inactive = the rest.

target: Runt-related transcription factor 1 (Homo sapiens) + Core-binding factor subunit beta (Homo sapiens) (UniProt Q01196+Q13951); experiment: Runt domain/CBFb interaction disruptors – biochemical, TR-FRET (AID 1502); conditions: TR-FRET RUNX1 Runt domain-CBFb binding; at 20 µM; hits give high values
Sequence (Q01196 whole entry, looked up, the tested form may be a part): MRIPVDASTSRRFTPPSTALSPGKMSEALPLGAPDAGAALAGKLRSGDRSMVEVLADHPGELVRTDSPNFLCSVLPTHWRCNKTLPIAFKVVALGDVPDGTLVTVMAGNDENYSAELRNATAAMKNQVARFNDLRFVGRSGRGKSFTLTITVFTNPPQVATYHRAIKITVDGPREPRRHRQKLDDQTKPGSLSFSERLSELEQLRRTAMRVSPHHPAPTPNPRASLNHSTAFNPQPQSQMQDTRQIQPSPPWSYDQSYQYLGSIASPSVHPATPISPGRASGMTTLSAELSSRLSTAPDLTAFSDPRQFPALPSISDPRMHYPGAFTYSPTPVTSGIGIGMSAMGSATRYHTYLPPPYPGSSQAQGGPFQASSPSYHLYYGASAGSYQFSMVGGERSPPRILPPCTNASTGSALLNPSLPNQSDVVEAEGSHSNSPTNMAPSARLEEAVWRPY
Sequence (Q13951 whole entry, looked up, the tested form may be a part): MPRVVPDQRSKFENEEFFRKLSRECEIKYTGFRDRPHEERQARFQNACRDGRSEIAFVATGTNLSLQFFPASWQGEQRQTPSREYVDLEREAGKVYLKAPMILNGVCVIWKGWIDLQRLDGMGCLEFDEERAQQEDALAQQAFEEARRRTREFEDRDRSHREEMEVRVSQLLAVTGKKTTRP

inhibition, inactive:
N#Cc1c(N)n(CCOC(=O)c2ccc(Cl)cc2)c2nc3ccccc3nc12 4%
CC(C)Oc1ccc(/C=C(\NC(=O)/C=C/c2ccco2)C(=O)NCCc2nc3ccccc3[nH]2)cc1 -3.3%
Cc1cccc(-n2c(N)c(C(=O)N3CCN(C)CC3)sc2=S)c1 18.2%
CC(C)(C)OC(=O)c1c(N)n(CCCN2CCCC2=O)c2nc3ccccc3nc12 34.4%
OCCN1CCN(C(=S)c2ccc(-c3ccccc3)cc2)CC1 15.5%
CCN1/C(=C/C(=S)Nc2ccccc2)Sc2ccccc21 -2.1%
CCCS(=O)(=O)N1CCCC(C(=O)NCc2ccco2)C1 (stereo unspecified) 2.1%
Cc1cc(C)c2c3c(sc2n1)C(c1ccccc1)C(C#N)=C(N)O3 (stereo unspecified) 1.6%
CC(C)Cn1c(CCC(=O)O)ccc1-c1cccs1 17%
Cc1cc(F)ccc1S(=O)(=O)Nc1ncnc2scc(-c3ccc(F)cc3)c12 -13.5%
CC(=O)Oc1ccc2c(C)c(CC(C)O)c(=O)oc2c1 (stereo unspecified) 14%
CCOC(=O)c1cc2c(=O)n3ccccc3nc2n(CC(C)C)c1=NC(=O)c1c(-c2c(F)cccc2Cl)noc1C -8.1%
CCN1C(=O)/C(=C2/Sc3ccccc3N2CCCS(=O)(=O)O)SC1=S 10.7%
N#CC1=C(N)Oc2cc(O)ccc2C1C1CCCCC1 (stereo unspecified) -0.9%
CCCN1C2=C(C(=O)CCC2)C(c2ccc(O)c(Br)c2)C2=C1CCCC2=O 29.9%

inhibition, active:
CCOc1cccc(/C=N/N2C(=O)CSC2=S)c1O 77.6%
